Assay results published in the supplement of paper PMC3545927.
The list shows a part of the results. The hit rate among all sequences tested is not known here.

Biological target: furin, P09958
Experiment: furin cleavage Z-score vs untreated control; higher = more cleavage, active = 3.5 or more, inactive = 1 or less, 8 variable residues between constant flanks
In short: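 Purified furin cleaved 8-mer peptides that were fused to a cDNA oligonucleotide and held on magnetic beads by their N-terminus. Each 0.01 ml reaction used a 1:10 enzyme:substrate ratio in 50 mM HEPES pH 7.5 with CaCl2 and NaCl and ran 7.5, 15 or 30 min. Released DNA was adapter-tagged by PCR and sequenced, and read counts gave abundance. The cleavage Z-score came from log counts against furin-free reactions, lowess-adjusted and scaled by median absolute deviation.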

Sequence of furin, P09958 (P09958 whole entry): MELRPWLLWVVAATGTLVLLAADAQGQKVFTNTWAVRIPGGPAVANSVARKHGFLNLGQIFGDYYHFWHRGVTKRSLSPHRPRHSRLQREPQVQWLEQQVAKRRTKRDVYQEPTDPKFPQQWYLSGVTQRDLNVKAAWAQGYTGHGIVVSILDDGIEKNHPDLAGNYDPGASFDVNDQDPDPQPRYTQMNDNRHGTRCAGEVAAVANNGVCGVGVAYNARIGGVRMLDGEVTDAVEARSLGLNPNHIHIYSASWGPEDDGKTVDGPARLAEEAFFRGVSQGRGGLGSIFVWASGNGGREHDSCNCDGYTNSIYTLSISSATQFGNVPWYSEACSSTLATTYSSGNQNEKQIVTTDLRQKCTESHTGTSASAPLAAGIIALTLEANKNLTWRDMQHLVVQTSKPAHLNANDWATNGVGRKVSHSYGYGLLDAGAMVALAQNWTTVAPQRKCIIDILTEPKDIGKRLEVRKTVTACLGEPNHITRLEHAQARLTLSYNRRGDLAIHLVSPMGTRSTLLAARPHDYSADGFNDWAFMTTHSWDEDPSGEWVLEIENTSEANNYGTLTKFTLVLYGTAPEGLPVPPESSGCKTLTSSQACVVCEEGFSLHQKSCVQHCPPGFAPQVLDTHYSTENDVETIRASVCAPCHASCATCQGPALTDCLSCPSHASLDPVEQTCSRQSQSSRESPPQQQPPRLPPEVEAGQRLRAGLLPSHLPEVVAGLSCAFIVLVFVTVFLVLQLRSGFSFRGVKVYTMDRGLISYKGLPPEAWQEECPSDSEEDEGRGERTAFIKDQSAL

Sequence	furin cleavage Z-score (7.5 min)	furin cleavage Z-score (15 min)	furin cleavage Z-score (30 min)
CAPGPRPRRDAGNASASA [FS-472]	14.1 (active)	15 (active)	10.8 (active)
CAPLARPRRDAGNASASA [FS-556]	9.88 (active)	7.62 (active)	6.73 (active)
CAPLARAAWEAGNASASA [HC1566]	0.967 (inactive)	1.75	0.234 (inactive)
CAKHNRPRRDAGNASASA [FS-602]	12.5 (active)	11.7 (active)	9.21 (active)
CARSPRPRGDAGNASASA [FS-3090]	0.374 (inactive)	-0.595 (inactive)	0.318 (inactive)
CAPEPREQRDAGNASASA [FS-1045]	-0.201 (inactive)	-0.175 (inactive)	-0.45 (inactive)
CAGSRRPRRDAGNASASA [FS-789]	13.1 (active)	13 (active)	10.2 (active)
CAGSRRWGRYAGNASASA [FS-167]	-0.565 (inactive)	1.19	2.01
CAMMECSQHLAGNASASA [HC1686]	-0.328 (inactive)	0.731 (inactive)	0.7 (inactive)
CAEVVTVTWVAGNASASA [HC143]	-0.0202 (inactive)	-1.22 (inactive)	0.0435 (inactive)
CASIEPLDLPAGNASASA [HC1597]	-0.888 (inactive)	1.4	-0.00883 (inactive)
CARRWRSLRPAGNASASA [FS-1924]	-0.388 (inactive)	2.12	2.35
CAPRRRARSLAGNASASA [FS-2479]	10.9 (active)	12.2 (active)	10.3 (active)
CARRERSIKSAGNASASA [FS-863]	3.74 (active)	6.21 (active)	7 (active)
CARRYRGNDSAGNASASA [FS-3072]	-0.0765 (inactive)	-0.858 (inactive)	-0.417 (inactive)
CARNFRFLSSAGNASASA [FS-3004]	-0.151 (inactive)	-0.288 (inactive)	-1.62 (inactive)
CAAPQGSRSLAGNASASA [HC717]	-0.871 (inactive)	-1.2 (inactive)	0.343 (inactive)
CARRRRARSSAGNASASA [FS-3061]	9.64 (active)	8.93 (active)	6.98 (active)
CARRRRSRSSAGNASASA [FS-3263]	8.31 (active)	9.52 (active)	8.33 (active)
